Shown are actives, neighbours in structure and some others; about 18% of the full set was active somewhere.
DT40 TDP1 CPT – DT40-hTDP1 cell growth loss with CPT. chicken DT40 Tdp1-/-;hTDP1 cells + 20 nM CPT, ATP luminescence, 48 h. Potency, µM (top dose mostly 46.2 µM), inactives show at the top dose activity change, negative = growth inhibition, most hits filed as inhibitors. hit rate 12% among 420,000; note: potency is the fitted concentration of half-maximal effect; nearly all actives have a fitted effect of over 55% in size
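Cell growth measured by CellTiter-Glo luminescence after a minimum 48 h, 37 C compound exposure with 20 nM CPT in Tdp1-knockout DT40 cells stably expressing hTDP1, seeded 400/well; qHTS titration format.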
IL-1B inflam inh – inflammasome signaling inhibition, IL-1 beta readout | THP-1 LPS/ATP IL-1B secretion, AlphaLISA, 16 h; stronger effect = lower value | activity change, % at 57.5 µM | hit rate 4.7% among 360,000; in the data active = activity change below about -50%; inconclusive = mostly about -30% to -49%
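Secreted IL-1B measured by AlphaLISA bead assay after 16 h compound exposure of THP-1 cells; compounds (final up to 57.5 uM) added 1 h before LPS (250 ng/mL) and ATP (1.25 mM) stimulation; lower signal means less secretion.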
LDHA inh – LDHA (human) enzyme inhibition | P00338 | AID 1347041 | activity change, % (values are at about 110 or 230 µM) | hit rate 0.15% among 480,000 | purified LDHA, NADH/diaphorase-resazurin fluorescence; stronger effect = lower value; in the data active = activity change below about -30%; inconclusive = mostly about -25% to -30%;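 note: plate controls were DMSO wells for no effect and wells without enzyme for full effect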
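Human LDH5 (2 nM) was incubated with 0.06 mM NADH and 0.2 mM pyruvate for 5 min at room temperature in Tris pH 7.4. Remaining NADH was coupled through diaphorase/resazurin, and resorufin fluorescence was read at 0 and 20 min.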
DT40 TDP1 no CPT – qHTS for Inhibitors of human tyrosyl-DNA phosphodiesterase 1 (TDP1): qHTS in cells in absence of CPT; hit rate 15% among 420,000; Potency, µM (top dose mostly 46.2 µM), for inactives: at the top dose activity change, negative = growth inhibition, actives largely listed as inhibitors; DT40 Tdp1-/- hTDP1 cells, no CPT, ATP luminescence, 48 h; AID 686978, 2013; note: potency is the fitted concentration of half-maximal effect; nearly all actives have a fitted effect of over 55% in size
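Growth kinetics read by CellTiter-Glo luminescence after ≥48 hr at 37 °C. Cells: DT40 Tdp1-/- stably carrying human TDP1, 400 per well, compound exposure in the absence of CPT (DMSO vehicle).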
VP16 counter – Gal4-VP16 reporter inhibition counter-screen; Drosophila S2 Gal4-VP16 UAS-luciferase, luminescence, 20 h; AID 2546; Potency, µM (series often up to 53.6 µM), inactives show top-dose activity, negative = inhibition, actives largely listed as inhibitors; hit rate 3.5% among 310,000;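 note: Gal4-VP16 expression switched on by copper sulfate through the metallothionein promoter; potency is the fitted concentration of half-maximal effect; nearly all actives have a fitted effect of over 50% in size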
RORgamma inh – inhibitors of mouse ROR gamma transcriptional activity | P51450 | Drosophila S2 Gal4-RORgamma UAS-luciferase reporter, 20 h | Potency, µM (highest dose often 53.6 µM), without a hit: at the highest dose activity change, negative = inhibition, actives largely listed as inhibitors | hit rate 5.4% among 310,000; note: potency is the fitted concentration of half-maximal effect; nearly all actives have a fitted effect of over 60% in size
Target sequence (P51450 whole entry, looked up, the tested form may be a part): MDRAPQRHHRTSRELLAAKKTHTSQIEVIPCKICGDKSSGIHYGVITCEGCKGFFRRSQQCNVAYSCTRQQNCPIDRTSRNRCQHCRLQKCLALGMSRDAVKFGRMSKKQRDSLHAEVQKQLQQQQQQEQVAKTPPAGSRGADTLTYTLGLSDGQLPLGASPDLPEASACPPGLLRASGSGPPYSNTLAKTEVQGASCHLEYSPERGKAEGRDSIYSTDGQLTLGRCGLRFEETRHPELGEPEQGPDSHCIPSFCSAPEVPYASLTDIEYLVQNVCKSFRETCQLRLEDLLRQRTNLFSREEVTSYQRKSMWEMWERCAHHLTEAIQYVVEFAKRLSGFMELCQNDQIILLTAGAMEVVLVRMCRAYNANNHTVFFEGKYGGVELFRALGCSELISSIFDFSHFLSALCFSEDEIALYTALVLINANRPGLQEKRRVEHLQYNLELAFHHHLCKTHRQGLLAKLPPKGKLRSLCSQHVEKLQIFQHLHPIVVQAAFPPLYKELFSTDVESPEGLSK
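Luminescence from a UAS-regulated Photinus luciferase reporter in stably transfected Drosophila Schneider cells is measured; decreased signal marks ROR gamma inhibition. Fusion expression is induced by 700 uM copper sulfate for 20 hr.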
Numbers without * were called inactive; [ ] = another dose, or the depositor's remark. Unless noted, calls come from the whole dose curve; as a rule, active = well fitted curve in the direction sought with a large enough effect; inconclusive = small, poorly fitted or top-dose-only effect, or another doubt; inactive = no such curve, though single readings can be large; an effect the other way counts as inactive or inconclusive. Unless noted, % is set by controls: 0 for no effect and ±100 for the full control effect.

`O=[N+]([O-])c1ccc(N/N=C2\CC3CC=CC23)c([N+](=O)[O-])c1` (stereo not drawn) gave DT40 TDP1 CPT 13µM*, IL-1B inflam inh 21, LDHA inh -7, DT40 TDP1 no CPT 16µM*, VP16 counter -2% and RORgamma inh 25%.
`COc1ccc(-c2noc(-c3cccc(NC(=O)C4CC(=O)N(c5ccc(OC)cc5)C4)c3)n2)cc1` (stereo not drawn) gave LDHA inh 6.
CCOC(=O)C1CCN(Cc2cc(Cl)c3ccccc3c2O)CC1 was read as DT40 TDP1 CPT 18µM*, IL-1B inflam inh -14, LDHA inh 31, DT40 TDP1 no CPT inconclusive, VP16 counter inconclusive and RORgamma inh -21%.
C=CCNC(=S)N/N=C/c1ccc(OCc2ccccc2Cl)cc1 was read as DT40 TDP1 CPT inconclusive, IL-1B inflam inh 14, LDHA inh -7, DT40 TDP1 no CPT -27%, VP16 counter 1.6µM* and RORgamma inh 0.79µM*.
Screening CC(CO)Nc1nc2c(c(=O)n(Cc3ccccc3Cl)c(=O)n2C)n1C (stereo not drawn) returned LDHA inh 1.
Screening CCOc1ccc(CCNC(=O)c2cc3sc(Cl)cc3n2C)cc1OCC returned DT40 TDP1 CPT inconclusive, IL-1B inflam inh 15, LDHA inh -5, DT40 TDP1 no CPT inconclusive, VP16 counter 8% and RORgamma inh -20%.
For O=C(NC(=S)Nc1ccc(CN2CCOCC2)cc1)c1ccc(-c2ccc(Cl)cc2)o1 the results were DT40 TDP1 CPT inconclusive, IL-1B inflam inh 0, LDHA inh -11, DT40 TDP1 no CPT inconclusive, VP16 counter 8% and RORgamma inh -41%.
O=C(CSc1nnnn1C1CCCC1)Nc1cccc(NC(=O)c2ccco2)c1 was read as DT40 TDP1 CPT -29%, IL-1B inflam inh -3, LDHA inh -6, DT40 TDP1 no CPT inconclusive, VP16 counter -5% and RORgamma inh 36%.
For CC(C)(C)C(=O)Nc1ccc(-c2csc(NCc3ccco3)n2)cc1 the results were LDHA inh -1.
For CCc1ccc(-c2nc(CS(=O)CC(=O)NCC(OC)OC)c(C)o2)cc1 (stereo not drawn) the results were LDHA inh 0.
`CCN(CC)CCN1C(=O)/C(=C\c2ccc(Cl)c([N+](=O)[O-])c2)SC1=Nc1ccc(OC)cc1` gave DT40 TDP1 CPT 21µM*, IL-1B inflam inh -99*, LDHA inh -3, DT40 TDP1 no CPT 16µM*, VP16 counter inconclusive and RORgamma inh inconclusive.
For Cc1ccc(-n2nnc(-c3nsc(NC(=O)c4cccc(Cl)c4)n3)c2C)cc1C the results were DT40 TDP1 CPT 5.8µM*, LDHA inh -5 and DT40 TDP1 no CPT 3.7µM*.
Cc1oc2cc(OCc3ccccc3)ccc2c(=O)c1Oc1ccccc1 was read as LDHA inh 3.
O=C(c1ccc(OCc2cscn2)cc1)N1CCN(C2CCS(=O)(=O)C2)CC1 (stereo not drawn) was read as LDHA inh 0.
For CCCCCNC(=O)C(c1ccccc1F)n1c(=O)c(-c2ccco2)nc2ccccc21 (stereo not drawn) the results were DT40 TDP1 CPT inconclusive, IL-1B inflam inh -5, LDHA inh 5 and DT40 TDP1 no CPT inconclusive.
For CC(C)COc1ccc(-c2nn(-c3ccccc3)cc2/C=C2/SC(=S)N(CC(=O)O)C2=O)cc1 the results were DT40 TDP1 CPT inconclusive, IL-1B inflam inh -8, LDHA inh -2, DT40 TDP1 no CPT 9.2µM*, VP16 counter -18% and RORgamma inh inconclusive.
Screening CCCCc1c(C)nc(N2CCN(c3ccccc3F)CC2)[nH]c1=O returned LDHA inh 1.
For CCN(c1ccccc1)S(=O)(=O)c1ccc(OC)c(NC(=O)CN(C)C)c1 the results were DT40 TDP1 CPT inconclusive, IL-1B inflam inh 1, LDHA inh -32*, DT40 TDP1 no CPT inconclusive, VP16 counter -2% and RORgamma inh -1%.
Screening CCCCCCCCC(=O)N/N=C(\C)c1ccc(O)cc1O returned DT40 TDP1 CPT inconclusive, IL-1B inflam inh 49, LDHA inh -7, DT40 TDP1 no CPT inconclusive, VP16 counter inconclusive and RORgamma inh 3.5µM*.
`Cc1ccc(S(=O)(=O)NN2C(=O)c3ccccc3NC2c2ccccc2O)cc1` (stereo not drawn) gave DT40 TDP1 CPT -4%, IL-1B inflam inh -10, LDHA inh -10, DT40 TDP1 no CPT 4%, VP16 counter -13% and RORgamma inh -18%.
N#CCSc1nnc(COc2cccc3ccccc23)n1-c1cccc(Cl)c1 was read as DT40 TDP1 CPT inconclusive, IL-1B inflam inh inconclusive, LDHA inh 1, DT40 TDP1 no CPT 21µM*, VP16 counter inconclusive and RORgamma inh 10%[10 µM].
O=C(Cn1ccc2ccc(Br)cc21)NCCCO was read as LDHA inh 0.
Screening CN(CCO)c1c2c(nc3cc(-c4cccc(F)c4)nn13)CCCC2 returned DT40 TDP1 CPT inconclusive, IL-1B inflam inh -25, LDHA inh -2, DT40 TDP1 no CPT 21µM*, VP16 counter -6% and RORgamma inh 28%.
Cc1c(NC(=O)/C(C#N)=C\c2cccs2)c(=O)n(-c2ccccc2)n1C was read as DT40 TDP1 CPT -16%, IL-1B inflam inh 7, LDHA inh 6, DT40 TDP1 no CPT -20%, VP16 counter -3% and RORgamma inh -6%.
Screening Cc1cc(C)c2cc(C#N)c(N3CCCN(C(=O)c4cnccn4)CC3)nc2c1 returned DT40 TDP1 CPT -8%, IL-1B inflam inh -3, LDHA inh 0, DT40 TDP1 no CPT 18µM*, VP16 counter 3% and RORgamma inh 3%.
`CC(=O)Nc1ccc(/C=N/NC(=S)NC(C)C)cc1` gave DT40 TDP1 CPT inconclusive, IL-1B inflam inh 14, LDHA inh -3, DT40 TDP1 no CPT -28%, VP16 counter -17% and RORgamma inh 16µM*.
CCN(CCCNC(=O)CNC(=O)c1nn(-c2ccc(OC)c(OC)c2)c(=O)c2ccccc12)c1ccccc1 was read as DT40 TDP1 CPT inconclusive, IL-1B inflam inh inconclusive, LDHA inh -4, DT40 TDP1 no CPT 18µM*, VP16 counter -6% and RORgamma inh 10%.
For Cc1ccc(CNC(=O)CCNS(=O)(=O)c2c(C)[nH]c(C)c2C(=O)N2CCCC2)cc1 the results were LDHA inh -4.
C[C@@H](c1ccccc1)N1C[C@H]2CCCN2c2cc(Br)ccc2S1(=O)=O was read as DT40 TDP1 CPT 18µM*, IL-1B inflam inh 0, LDHA inh -3 and DT40 TDP1 no CPT inconclusive.
Screening CCOC(=O)c1[nH]c(C)c(C(=O)OCC(=O)NC(C)c2ccc(F)cc2)c1C (stereo not drawn) returned DT40 TDP1 CPT 1.6µM*, IL-1B inflam inh 0, LDHA inh -11 and DT40 TDP1 no CPT 1.2µM*.
Screening O=C(NCc1cccc(Cl)c1)c1cccc(C(F)(F)F)c1 returned DT40 TDP1 CPT inconclusive, IL-1B inflam inh -14, LDHA inh -2, DT40 TDP1 no CPT -22%, VP16 counter 1% and RORgamma inh 19%.
Screening CC(C)n1nc(C(=O)NCc2cccs2)c2ccccc2c1=O returned LDHA inh 7.
Screening COC(=O)[C@]12CCCCC=C1N(Cc1ccccc1)C(=O)[C@H](CC(=O)NCC1CCCCC1)C2 returned DT40 TDP1 CPT 16µM*, IL-1B inflam inh -8, LDHA inh 0 and DT40 TDP1 no CPT inconclusive.

Compound activity from PubChem BioAssay.
